Assay outcomes as filed in PubChem.
Rows were chosen to be rich in hits. Some 4.8% of all compounds tested hit in one or more screens of this group.
TGFb SMAD3 inh: TGF-b pathway inhibition; Potency, µM (top dose mostly 46.1 µM), for inactives: top-dose activity, negative = inhibition, actives largely listed as inhibitors; HepG2 CAGA-GFP TGF-b/SMAD3 reporter, GFP fluorescence, 18 h; TGF-beta stimulated, 500 pg/mL final; 1.2% of 410,000 active; AID 588855; note: potency is the fitted concentration of half-maximal effect; % is set by controls: 0 for no effect and ±100 for the full control effect; nearly all actives have a fitted effect of over 65% in size
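HEPG2 CAGA-GFP cells (1000/well, DMEM with 1% FBS) were pre-incubated 2 h at 37 degrees C, given compound by pin tool, then stimulated with TGF-beta at 500 pg/mL final for 18 h before per-cell GFP fluorescence imaging.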
S2 tox: viability counter-screen for ATXN expression inhibitors; Potency, µM (highest dose often 56.7 µM), most hits filed as cytotoxic; 0.49% of 400,000 active; S2 cells (HEK-293 line with an ATXN2-luciferase reporter) viability, CellTiter-Fluor protease fluorescence, 24 h; note: potency is the fitted concentration of half-maximal effect; nearly all actives have a fitted effect of over 40% in size
DRD3 antagonist: D3 dopamine receptor (human) antagonism; P35462; D3R cells, DiscoveRx beta-arrestin luminescence, antagonist mode; active compounds read low; max response, negative = inhibition, %; 2.5% of 360,000 active; in the data active = max response below about -50%; inconclusive = no clear call, values can overlap the other calls; note: % is set by controls: 0 for no effect and ±100 for the full control effect
Target sequence (P35462 whole entry, looked up): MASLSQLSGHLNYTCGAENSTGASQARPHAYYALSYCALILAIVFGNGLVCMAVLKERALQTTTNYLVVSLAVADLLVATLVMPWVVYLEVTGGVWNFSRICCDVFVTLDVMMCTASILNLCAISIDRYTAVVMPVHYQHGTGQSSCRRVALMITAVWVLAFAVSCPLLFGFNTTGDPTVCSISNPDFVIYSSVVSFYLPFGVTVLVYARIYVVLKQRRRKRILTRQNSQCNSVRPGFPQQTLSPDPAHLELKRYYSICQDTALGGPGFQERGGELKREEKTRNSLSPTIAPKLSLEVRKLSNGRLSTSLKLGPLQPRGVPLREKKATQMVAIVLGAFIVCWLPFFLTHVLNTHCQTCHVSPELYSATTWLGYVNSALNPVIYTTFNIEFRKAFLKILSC
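Cells plated overnight at 1500 cells/well, then exposed to library compounds with dopamine controls for 90 minutes at 37 degrees C. DiscoveRx reagent added for 30–60 minutes at room temperature; luminescence read, quantitative HTS format.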
ATXN2 expr inh: ATXN2 expression inhibition; HEK-293 ATXN2-luciferase reporter, luminescence, 24 h; Potency, µM (highest dose often 57 µM), inactives show at the highest dose activity change, negative = inhibition, most hits filed as inhibitors; 0.72% of 360,000 active; AID 1745845; note: potency is the fitted concentration of half-maximal effect; % is set by controls: 0 for no effect and ±100 for the full control effect; nearly all actives have a fitted effect of over 55% in size
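qHTS (up to 57 uM final) was run with 24 h compound exposure of reporter cells at 37 °C. Each well was multiplexed: SteadyGlo luminescence measured ATXN2-luciferase expression after a fluorogenic Gly-Phe-AFC viability readout (25 uM final).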
HepG2 viability: kills HepG2 cells in TGF-b inhibitor counter-screen; HepG2 CAGA-GFP viability, ATP luminescence, 18 h; Potency, µM (titrated, usually from 46.1 µM), for the others: at the top dose activity change, negative = cytotoxicity, hits mostly cytotoxic; 0.76% of 410,000 active; note: potency is the fitted concentration of half-maximal effect
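HepG2 CAGA-GFP cells (1000/well, DMEM with 1% FBS) received compound, then TGF-beta at 500 pg/mL final, and were incubated 18 hours at 37 degrees C. Viability was read by CellTiter-Glo luminescence. Media-only wells were set as complete cell-killing and DMSO as no toxicity.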
D3 ag: activates the human D3 dopamine receptor. max activation, %. 0.58% of 410,000 active. P35462. D3R DiscoveRx beta-arrestin cells, luminescence, 90 min; in the data active = max activation above about 30%; note: 0% is about no effect
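Agonist mode: compounds and dopamine controls were applied to plated cells for 90 min at 37 degrees C after an overnight attachment at 1500 cells/well. Luminescent read-out followed 30 - 60 minutes at room temperature with DiscoveRx detection reagent.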
The depositor's hits bear a star; i = inactive; u = inconclusive; x = no result shown; ! = not confirmed by another sample. Unless noted, calls come from the whole dose curve; as a rule, active = well fitted curve in the direction sought with a large enough effect; inconclusive = small, poorly fitted or top-dose-only effect, or another doubt; inactive = no such curve, though single readings can be large; an effect the other way counts as inactive or inconclusive.

SMILES | TGFb SMAD3 inh | S2 tox | DRD3 antagonist | ATXN2 expr inh | HepG2 viability | D3 ag
O=C1CCCC(=O)N1c1ccc(O)cc1 | -7.4% | i | 4.6 | 8.2% | -7.7% | 0.3
Cc1cc(C)c(CN2CCN(C(=O)Cn3cnc4c(NCc5ccccc5)ncnc43)CC2)c(C)c1 | u | u | 10.5 | -29.1% | -10.4% | 30.5*
O=C(Cn1c(=O)n(Cc2ccco2)c(=O)c2ccccc21)Nc1ccc(Cl)cc1Cl | -8.9% | i | x | -3.6% | 0.7% | -3.6
O=C(NC(=S)Nc1ccc(CN2CCOCC2)cc1)c1ccc([N+](=O)[O-])cc1Cl | 0.9% | i | -78.4* | -2.6% | 2.3% | -16.4
COc1ccc(C(CNC(=O)c2cccc(NS(=O)(=O)c3ccc(Br)cc3)c2)N(C)C)cc1 (stereo unspecified) | -19.5% | i | -78.5* | -34.8% | 7.08µM* | -28.8
Cc1cc(OCC(O)CN2CCc3ccccc3C2)cc(C(C)C)c1 (stereo unspecified) | u | i | -68.1* | x | -78.2% | -0.3
COc1ccccc1CNCC(=O)Nc1cc(S(=O)(=O)N2CCCCCC2)ccc1Cl | -24.3% | u | -60.3* | u | -16.6% | 3.0
CCOC(=O)c1c(SCC(=O)Nc2nc3ccc(C)cc3s2)nc(=O)[nH]c1C | -1.3% | i | x | 12.1% | -16.8% | 0.8
O=C(c1ccccc1)N1CCc2cc(CNS(=O)(=O)c3ccccc3Cl)ccc21 | -28.8% | x | x | x | -41.1% | 3.0
CCCCCC1(C(=O)OCC)CC(CSC(=N)N)OC1=O (stereo unspecified) | 12.6µM* | i | -3.5 | 0.4% | -73.3% | -11.7
CCOc1cccc(CN2CCCC(N3CCN(c4cccc(Cl)c4)CC3)C2)c1O (stereo unspecified) | 11.6% | i | -23.5 | u | -25.7% | 24.0
COc1ccc(-c2nc3c4ccccc4n(CC(=O)Nc4cc(F)ccc4F)c(=O)n3n2)cc1 | -18.1% | i | x | 1.3% | -15.9% | 0.7
CC(C)Oc1ccc(CNC(=O)Cn2nc(N3CCN(c4ccccc4)CC3)ccc2=O)cc1 | u | i | x | -14.7% | -25.4% | 10.7
COc1ccc(-c2cc(C)no2)cc1S(=O)(=O)NCCCN1CCN(c2ccccc2)CC1 | u | i | -58.0* | x | -39.0% | -0.2
O=C1NC(c2ccccc2)=C(c2nc3ccccc3s2)C(c2ccc(F)cc2)N1 (stereo unspecified) | u | i | -56.3* | u | -37.1% | 14.3
COc1c(C)cc(Br)cc1C(=O)Nc1cccc(-c2nc3ncccc3o2)c1 | -8.2% | 31.6µM* | 99.2 | 22.4µM* | -13.4% | 3.1
COc1ccc(OC)c(NC(=O)C2(C)CCN2Cc2ccccc2OC(F)F)c1 (stereo unspecified) | -11.5% | i | 43.2 | 6.0% | -28.2% | 91.8*
Cn1cnnc1Sc1ccc(CN2CCOc3ccc(C4=CCCCC4)cc3C2)o1 | x | i | x | x | x | x
Cc1ccc(SCCN2CCN(CCc3ccccc3)CCC2=O)cc1 | u | i | -59.3* | 4.3% | -20.8% | -68.0
Nc1c(Br)cc(Br)c2c1C(=O)c1c(cccc1S(=O)(=O)O)C2=O | -5.0% | u | -55.1* | 1.4% | -17.1% | -17.4
CCOC(=O)C1CCN(c2c(C(=O)c3ccc(C)cc3)cnc3ccc(F)cc23)CC1 | -27.4% | i | x | 3.8% | -9.2% | -1.2
CC(NC(=O)[C@H](NC(=O)[C@@H]1Cc2ccccc2CN1)c1ccccc1)c1ccccc1 (stereo partly specified) | 3.5% | i | -20.1 | 5.3% | -1.2% | 13.7
O=C(CSc1nc2c([nH]c3ccccc32)c(=O)n1-c1ccc(F)cc1)N1CCCCCC1 | 1.0% | i | x | 2.2% | -33.3% | 32.8*
COc1ccccc1CNc1nc(NCC2CC2)nc2ccsc12 | 12.6µM* | x | -6.2 | u | 10µM* | -7.7
COC(=O)C1=CC(C(=O)c2cccs2)=NN(c2ccc(OC)cc2)C1C(=O)OC (stereo unspecified) | -27.2% | i | -55.9* | -6.0% | -30.4% | -8.4
CC1(C(=O)NCc2cccs2)Cc2c(-c3ccc(C(N)=O)cc3)ccnc2O1 (stereo unspecified) | 23.8% | i | -71.4* | 0.1% | 1.3% | -8.4
COc1ccc(OC)c(C(Cc2ccnc3ccccc23)Cc2ccnc3ccccc23)c1 | u | x | x | x | -97.0% | x
O=c1c(Cl)c(Cl)cnn1Cc1ccc(F)cc1 | u | x | -9.5 | u | -94.7% | -0.3
